The values below come from PubChem BioAssay (NCATS).

Molecules are shown by their SMILES. Inconclusive results are not listed. Calls of active or inactive are those of the source. Unless noted, no rule for the calls is given here.

A short description of assay [1]: qHTS assay for cell viability of HEK293 cells (AID 743288; active = well fitted curve in the direction sought with a large enough effect; an effect the other way counts as inactive or inconclusive; also: % is scaled to controls: 0 for no effect and ±100 for the full control effect; nearly all actives have a fitted effect of over 50% in size). The following applies: ATP luminescence (CellTiter-Glo), 18 h, stronger effect = lower value. The method in brief: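 Steps: plate 2,000 parental HEK293 cells per well; incubate ≥5 h, 37 C; add compounds in DMSO; incubate 18 h, 37 C; add CellTiter-Glo; wait 30 min at room temperature; read luminescence.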
Assay [2] can be described thus: qHTS assay for cell viability of the p53RE-bla HCT-116 cell line (AID 743292; active = well fitted curve in the direction sought with a large enough effect; an effect the other way counts as inactive or inconclusive; also: % is scaled to controls: 0 for no effect and ±100 for the full control effect; nearly all actives have a fitted effect of over 55% in size). The following applies: p53RE-bla HCT-116 viability, ATP luminescence, 16 h; series mostly up to 95 µM. The method in brief:
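CellSensor p53RE-bla HCT-116 cells (4,000/well) pre-incubated 5 h at 37 C, then exposed to compounds in DMSO for 16 h at 37 C. Viability read as ATP content by CellTiter-Glo luminescence after 30 min at room temperature.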
Background: In qHTS, concentration-response curves come from the screen itself.

Assay [3] can be described thus: qHTS profiling of the MIPE4 collection as inhibitors of Plasmodium falciparum (3D7) proliferation (AID 743344).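 Also: scaled between DMSO vehicle wells and 0.29 µM artemisinin as full inhibition.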 Particulars: P. falciparum 3D7 in erythrocytes, SYBR Green DNA fluorescence, 72 h; at 28.5 µM (top of the series) unless noted. The method in brief:
(§1)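 Parasite DNA was quantified by SYBR Green I fluorescence (ex 485, em 535 nm) after overnight lysis in saponin/Triton buffer at room temperature. Cultures at 0.3% parasitemia and 2.5% hematocrit were first exposed to compound for 72 h at 37 C; signals were normalised to artemisinin (0.29 uM) and vehicle wells.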

A short description of assay [4]: qHTS profiling of the MIPE4 collection as inhibitors of Plasmodium falciparum (DD2) proliferation (AID 743345). The following applies: P. falciparum Dd2 in erythrocytes, SYBR Green DNA, 72 h; at 28.5 µM (top of the series) unless noted. The method in brief:
as §1

Assay [5] is described as follows: qHTS profiling of the MIPE4 collection as inhibitors of Plasmodium falciparum (HB3) proliferation (AID 743347).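 Also: plate controls were DMSO vehicle wells for no effect and artemisinin wells for full effect.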 Particulars: P. falciparum HB3 in erythrocytes, SYBR Green DNA, 72 h; at 28.5 µM (top of the series) unless noted. The method in brief:
as §1

Assay [6] can be described thus: qHTS profiling for inhibitors of Plasmodium falciparum (3D7) proliferation (AID 743322).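 Also: infected erythrocytes exposed to compound for 72 h before lysis; 100% = DMSO vehicle wells and 0% = 0.29 µM artemisinin.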 The following applies: P. falciparum 3D7 proliferation; at 28.7 µM (top of the series). The procedure, abridged:
as §1

Assay [7] can be described thus: qHTS profiling for inhibitors of Plasmodium falciparum (DD2) proliferation (AID 743323). Particulars: lower = more inhibition; at 28.7 µM (top of the series). The method in brief: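 P. falciparum Dd2-infected erythrocytes (0.3% parasitemia, 2.5% hematocrit) exposed 72 h at 37 C, 5% CO2. Lysis with SYBR Green, overnight at room temperature, fluorescence 485/535 nm; normalized to 0.29 uM artemisinin and DMSO.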

Assay [8] is described as follows: qHTS profiling for inhibitors of Plasmodium falciparum (HB3) proliferation (AID 743324; active = well fitted curve in the direction sought with a large enough effect; an effect the other way counts as inactive or inconclusive;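 also: 100% = DMSO vehicle wells and 0% = artemisinin-treated control wells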). Particulars: Plasmodium falciparum HB3 blood-stage proliferation; at 28.7 µM (top of the series). The method in brief: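 SYBR Green fluorescence (485 ex/535 em) of lysed cultures, incubated overnight at room temperature in the dark, quantifies parasite DNA. Infected erythrocytes at 0.3% parasitemia and 2.5% hematocrit were exposed 72 h; values normalized to DMSO and 0.29 uM artemisinin controls.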

Assay [9] is described as follows: qHTS profiling of the MIPE4 collection as inhibitors of Plasmodium falciparum (DD2) proliferation (Rep 2) (AID 743346). The following applies: P. falciparum Dd2 in erythrocytes, SYBR Green DNA, 72 h; at 28.5 µM (top of the series) unless noted. The procedure, abridged:
as §1

The nature of assay [10]: qHTS Assay for Identifying Gametocytocidal Compounds (AID 743244; active = well fitted curve in the direction sought with a large enough effect; an effect the other way counts as inactive or inconclusive; also: potency is read from the fitted curve at half-maximal effect;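 as to max response: % is scaled to controls: 0 for no effect and ±100 for the full control effect; actives lower the fluorescent signal which means gametocytes are killed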). Particulars: P. falciparum 3D7 stage III-V gametocytes, alamarBlue, 72 h; max response: stronger effect = lower value. The procedure, abridged: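 Viability read-out was resazurin reduction (alamarBlue, 24 h) measured at Ex 525/Em 598 nm. Beforehand, late-stage (III-V) 3D7 P. falciparum gametocytes at 20,000 cells/well were incubated with compound 72 h at 37C under 5% CO2.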

For `C[C@]12CC[C@@H]3c4ccc(O)cc4CC[C@H]3[C@H]1CC[C@H]2O`, the max response in [1] was -7.02% (inactive). Besides, the outcome in [2] was inactive. In addition, the parasite growth, % of DMSO control in assay [3] was 65.8%. Further, in assay [4], the parasite growth remaining, % of DMSO control (lower = more inhibition) came to 93.3%. Further, the growth, % of control in assay [5] worked out at 86.3%.

As for `COc1cccc2c1C(=O)c1c(O)c3c(c(O)c1C2=O)C[C@@](O)(C(=O)CO)C[C@H]3O[C@H]1C[C@H](N)[C@H](O)[C@H](C)O1`, the remaining parasite growth % (stronger effect = lower value) in assay [6] was -4.47%. Moreover, the activity, percent of control in [7] was -1.95%. The remaining proliferation (% of control), lower = more inhibition in [8] was 4.32%. Moreover, the parasite growth, % of DMSO control in assay [3] turned out to be 3.34%. The parasite growth remaining, % of DMSO control (lower = more inhibition) in assay [4] stood at 5.82%. Moreover, the parasite growth, % of control (lower = inhibition) in assay [9] was found to be 5.25%. The growth, % of control in assay [5] turned out to be 1.64%.

In the case of `O=C(O)CCCCCC(=O)NN=C1CCCC1`, the remaining parasite growth % (stronger effect = lower value) in assay [6] came to 92.8%. Moreover, the activity, percent of control in [7] was found to be 96.4%. Further, the remaining proliferation (% of control), lower = more inhibition in assay [8] came out at 107%. In [9], the parasite growth, % of control (lower = inhibition) amounted to 194%. Besides, the growth, % of control in [5] turned out to be 101%.

Take `Cc1onc(-c2ccccc2)c1C(=O)N[C@@H]1C(=O)N2[C@@H](C(=O)O)C(C)(C)S[C@@H]12`: the parasite growth, % of DMSO control in assay [3] was 92.7%. Also, in assay [4], the parasite growth remaining, % of DMSO control (lower = more inhibition) amounted to 99.9%.

As for `CC(C=CC1=C(C)CCCC1(C)C)=CC=CC(C)=CC(=O)Nc1ccc(O)cc1`, in [2], the compound was called inactive. In [3], this compound had a parasite growth, % of DMSO control of 4.7% [at 57.5 µM]. In addition, the parasite growth remaining, % of DMSO control (lower = more inhibition) in [4] amounted to 6.69% [at 57.5 µM]. In addition, the parasite growth, % of control (lower = inhibition) in assay [9] was determined as 18.5% [at 57.5 µM].

Turning to `NC(=O)c1ncn([C@@H]2O[C@H](CO)[C@@H](O)[C@@H]2O)c1N`, the remaining parasite growth % (stronger effect = lower value) in [6] came to 94.2%. Moreover, the activity, percent of control in assay [7] came out at 92.4%. Further, the remaining proliferation (% of control), lower = more inhibition in assay [8] stood at 92.9%. Also, the parasite growth, % of DMSO control in [3] worked out at 96.5%. Moreover, the parasite growth remaining, % of DMSO control (lower = more inhibition) in assay [4] was 91.5%. In addition, the parasite growth, % of control (lower = inhibition) in assay [9] was found to be 95.2%. In [5], this compound showed a growth, % of control of 68.2%.

With `COc1cc(C=CC(=O)CC(=O)C=Cc2ccc(O)c(OC)c2)ccc1O`, in assay [6], the remaining parasite growth % (stronger effect = lower value) was -1.44%. Moreover, in assay [7], the activity, percent of control is -0.402%. Further, the remaining proliferation (% of control), lower = more inhibition in assay [8] stood at 0.164%. The compound also gave a parasite growth, % of DMSO control in assay [3] of 4.86% [at 57.5 µM]. In assay [9], the parasite growth, % of control (lower = inhibition) stood at 16.5% [at 57.5 µM]. The compound also had a growth, % of control in assay [5] of 2.99% [at 57.5 µM].

Consider `O=c1[nH]c(=O)n([C@H]2C[C@@H](O)[C@@H](CO)O2)cc1C=CBr`, for which, in assay [10], the max response is 30.7% (inactive).

In assay [3], `CN(C)c1ccc(C(=O)NCCCCCCC(=O)NO)cc1` showed a parasite growth, % of DMSO control of 5.09%.

With `COc1cc2c(cc1OC)[C@@H]1C(=O)c3ccc4c(c3O[C@@H]1CO2)C=CC(C)(C)O4`, the max response in assay [10] is -5.53% (inactive). The remaining parasite growth % (stronger effect = lower value) in assay [6] is 39.1%. Further, in assay [7], the activity, percent of control was 44.5%. Also, the remaining proliferation (% of control), lower = more inhibition in assay [8] was determined as 17.6%. The parasite growth, % of DMSO control in assay [3] is 45.9%. Moreover, the parasite growth remaining, % of DMSO control (lower = more inhibition) in assay [4] amounted to 91.2%. The parasite growth, % of control (lower = inhibition) in assay [9] was determined as 39.7%. Also, in assay [5], the growth, % of control was determined as 47.7%.

On to `Cn1c(Nc2ccc(C(F)(F)F)cc2)nc2cc(Oc3ccnc(-c4ncc(C(F)(F)F)[nH]4)c3)ccc21`, for which the Potency in [10] was 23.5 µM (active). Further, in assay [6], the remaining parasite growth % (stronger effect = lower value) is -1.53%. For the same compound, in [7], the activity, percent of control worked out at 0.692%. The remaining proliferation (% of control), lower = more inhibition in [8] is -0.79%. Moreover, the parasite growth remaining, % of DMSO control (lower = more inhibition) in assay [4] was found to be 10.9%. Further, the growth, % of control in assay [5] worked out at 8.58%.

For `Nc1ccn(C2CO[C@H](CO)O2)c(=O)n1` (stereo partly specified), the max response in [10] was 19.9% (inactive). Also, the parasite growth remaining, % of DMSO control (lower = more inhibition) in assay [4] was 105%. In addition, in assay [9], the parasite growth, % of control (lower = inhibition) stood at 89.7%. Moreover, in assay [5], the growth, % of control came out at 75.5%.
